Measurements published in PubChem BioAssay (NCI).
The panel holds about 83,000 compounds, 20% with a hit somewhere; the sample as a whole holds those more often.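 96-well plates, one dose, 48 hours. Percent growth reported; active if below 10.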 Values without a mark were called inactive. The source made the active and inactive calls.

Legend:
Test in all cases: NCI-60 one-dose screen, 48 h (100 = growth as untreated, 0 = no growth, -100 = all killed)
Settings in all cases: 10 µM
NCI-H23 lung = system: NCI-H23 lung
NCI-H226 lung = system: NCI-H226 lung
NCI-H322M lung = system: NCI-H322M lung
HOP-62 NSCLC = system: HOP-62 NSCLC
NCI-H460 lung = system: NCI-H460 lung
HOP-92 NSCLC = system: HOP-92 NSCLC
NCI-H522 lung = system: NCI-H522 lung
A549/ATCC NSCLC = system: A549/ATCC NSCLC
786-0 renal = system: 786-0 renal
COLO 205 colon = system: COLO 205 colon

For `CN1C(=O)/C(=C/c2nccs2)SC1=S`, the growth (NCI-H23 lung) was 80.8%, the growth (NCI-H226 lung) was 87.2% and the growth (NCI-H322M lung) was 83.7%. For the same molecule, the growth (HOP-62 NSCLC) was 111%, the growth (NCI-H460 lung) was 91% and the growth (HOP-92 NSCLC) was 92.4%. It also gave a growth (NCI-H522 lung) of 77.7%, a growth (A549/ATCC NSCLC) of 98.5% and a growth (786-0 renal) of 105%. For the same molecule, the growth (COLO 205 colon) was 119%.

`COc1ccc(CN2[C@@H](C(=O)NCc3ccc(C(=O)NO)cc3)Cc3c([nH]c4ccccc34)[C@@H]2C)cc1` showed a growth (NCI-H23 lung) of 15.2%, a growth (NCI-H226 lung) of 45.8% and a growth (NCI-H322M lung) of 30.5%. For the same molecule, the growth (HOP-62 NSCLC) was 37.7%, the growth (NCI-H460 lung) was 11.7% and the growth (HOP-92 NSCLC) was 2.77% (active). For the same molecule, the growth (NCI-H522 lung) was -5.15% (active), the growth (A549/ATCC NSCLC) was 41.6% and the growth (786-0 renal) was 39.7%. The growth (COLO 205 colon) was -12.6% (active).

`COc1cc2c3c(n(CCCn4ccnc4)c(=O)c2cc1OC)-c1nc2c(cc1C3=O)OCO2` was tested, and the growth (NCI-H23 lung) was 20%, the growth (NCI-H226 lung) was 30.3% and the growth (NCI-H322M lung) was 71.6%. For the same molecule, the growth (HOP-62 NSCLC) was 22.7%, the growth (NCI-H460 lung) was 8.7% (active) and the growth (HOP-92 NSCLC) was 117%. The growth (NCI-H522 lung) was 40.4%, the growth (A549/ATCC NSCLC) was 47.7% and the growth (786-0 renal) was 12.1%. It also gave a growth (COLO 205 colon) of 34.2%.

In the case of `O=C(NO)c1ccc(CNC(=O)[C@H]2Cc3c([nH]c4ccccc34)[C@H](c3ccc(Cl)cc3)N2)cc1`, the growth (NCI-H23 lung) was -50.8% (active), the growth (NCI-H226 lung) was 28.2% and the growth (NCI-H322M lung) was 28.5%. The growth (HOP-62 NSCLC) was 2.45% (active), the growth (NCI-H460 lung) was 10.3% and the growth (HOP-92 NSCLC) was -17.1% (active). The growth (NCI-H522 lung) was -35.2% (active), the growth (A549/ATCC NSCLC) was 24.5% and the growth (786-0 renal) was 22.6%. The growth (COLO 205 colon) was -82.7% (active).

With `COc1cc(/C=C/C(=O)c2cc(OC)c(OC)c(OC)c2)ccc1Oc1nc(Nc2ccc(F)cc2)nc(N(C)C)n1` the growth (NCI-H23 lung) was -23.7% (active), the growth (NCI-H226 lung) was 17.9% and the growth (NCI-H322M lung) was 9.59% (active). The growth (HOP-62 NSCLC) was -44.5% (active), the growth (NCI-H460 lung) was -23% (active) and the growth (HOP-92 NSCLC) was -42.3% (active). For the same molecule, the growth (NCI-H522 lung) was -82.7% (active), the growth (A549/ATCC NSCLC) was -48.3% (active) and the growth (786-0 renal) was -94.1% (active). The growth (COLO 205 colon) was 7.64% (active).

In the case of `C/C(=C\c1ccc(O)cc1O)c1ccc2ccc(O)cc2[o+]1`, the growth (NCI-H23 lung) was 45.8%, the growth (NCI-H226 lung) was 66.2% and the growth (NCI-H322M lung) was 78.1%. For the same molecule, the growth (HOP-62 NSCLC) was 54.9%, the growth (NCI-H460 lung) was 56.8% and the growth (HOP-92 NSCLC) was 83.8%. It also gave a growth (NCI-H522 lung) of 55%, a growth (A549/ATCC NSCLC) of 91.9% and a growth (786-0 renal) of 52.9%. For the same molecule, the growth (COLO 205 colon) was 116%.

For `Nc1nc(Nc2ccc(Cl)cc2)nn1Cc1cccc(Br)c1`, the growth (NCI-H23 lung) was 31.7%, the growth (NCI-H226 lung) was 41.5% and the growth (NCI-H322M lung) was 44.7%. For the same molecule, the growth (HOP-62 NSCLC) was 52.5%, the growth (NCI-H460 lung) was 17.9% and the growth (HOP-92 NSCLC) was -9.09% (active). The growth (NCI-H522 lung) was 27.6%, the growth (A549/ATCC NSCLC) was 45% and the growth (786-0 renal) was 37.4%. For the same molecule, the growth (COLO 205 colon) was 24.7%.

For `Cc1cc(C)cc(Oc2cccc(-c3c(C)nnn3C3CCN(CCN(C)C)CC3)n2)c1`, the growth (NCI-H23 lung) was 34.5%, the growth (NCI-H226 lung) was 5.11% (active) and the growth (NCI-H322M lung) was 40%. For the same molecule, the growth (HOP-62 NSCLC) was 42.5%, the growth (NCI-H460 lung) was 51.1% and the growth (HOP-92 NSCLC) was -9.61% (active). The growth (NCI-H522 lung) was -15.7% (active), the growth (A549/ATCC NSCLC) was 30.3% and the growth (786-0 renal) was 22.3%. For the same molecule, the growth (COLO 205 colon) was -74% (active).

For `Cc1ccc(-c2cc(-c3cc4ccccc4nc3Cl)[nH]c(=S)n2)cc1`, the growth (NCI-H23 lung) was 71.5%, the growth (NCI-H226 lung) was 74.2% and the growth (NCI-H322M lung) was 81.7%. The growth (HOP-62 NSCLC) was 90.1%, the growth (NCI-H460 lung) was 83.3% and the growth (HOP-92 NSCLC) was 44.7%. The growth (NCI-H522 lung) was 37.8%, the growth (A549/ATCC NSCLC) was 85.5% and the growth (786-0 renal) was 74.3%. It also gave a growth (COLO 205 colon) of 89.5%.

`O=c1c2ccccc2nc(COc2ccccc2)n1/N=C/c1ccc(F)cc1` gave a growth (NCI-H23 lung) of 85.6%, a growth (NCI-H226 lung) of 78.9% and a growth (NCI-H322M lung) of 96.6%. For the same molecule, the growth (HOP-62 NSCLC) was 105%, the growth (NCI-H460 lung) was 85.4% and the growth (HOP-92 NSCLC) was 100%. The growth (NCI-H522 lung) was 81.8%, the growth (A549/ATCC NSCLC) was 86.2% and the growth (786-0 renal) was 89.4%. It also gave a growth (COLO 205 colon) of 114%.

`N#Cc1c(-c2ccc(F)cc2)nc(SCc2ccc([N+](=O)[O-])cc2)nc1N1CCOCC1` was tested, and the growth (NCI-H23 lung) was 74.8%, the growth (NCI-H226 lung) was 23.8% and the growth (NCI-H322M lung) was 82.7%. It also gave a growth (HOP-62 NSCLC) of 34.7%, a growth (NCI-H460 lung) of 77.4% and a growth (HOP-92 NSCLC) of 36.7%. For the same molecule, the growth (NCI-H522 lung) was 41.3%, the growth (A549/ATCC NSCLC) was 63.4% and the growth (786-0 renal) was 30.2%. The growth (COLO 205 colon) was 90.9%.

`O=c1[nH]n(C(=S)N/N=C/c2ccc(F)cc2)c(=O)c2ccccc12` gave a growth (NCI-H23 lung) of 75.3%, a growth (NCI-H226 lung) of 71.9% and a growth (NCI-H322M lung) of 83.9%. For the same molecule, the growth (HOP-62 NSCLC) was 80.3%, the growth (NCI-H460 lung) was 55.9% and the growth (HOP-92 NSCLC) was 77%. It also gave a growth (NCI-H522 lung) of 70%, a growth (A549/ATCC NSCLC) of 82.4% and a growth (786-0 renal) of 76.5%. It also gave a growth (COLO 205 colon) of 105%.

In the case of `NS(=O)(=O)c1ccc(NC(=O)CSc2ccc(-c3ccc(Cl)cc3)nn2)c(Br)c1`, the growth (NCI-H23 lung) was 61.1%, the growth (NCI-H226 lung) was -5.33% (active) and the growth (NCI-H322M lung) was 48.5%. For the same molecule, the growth (HOP-62 NSCLC) was 2.17% (active), the growth (NCI-H460 lung) was 23% and the growth (HOP-92 NSCLC) was -14.4% (active). For the same molecule, the growth (NCI-H522 lung) was 63.6%, the growth (A549/ATCC NSCLC) was 28.5% and the growth (786-0 renal) was 19.1%. It also gave a growth (COLO 205 colon) of 69.4%.

`COc1ccc(-c2nc(S(=O)(=O)c3ccccc3)c(S(C)(=O)=O)o2)cc1` was tested, and the growth (NCI-H23 lung) was 3.05% (active), the growth (NCI-H226 lung) was 74.5% and the growth (NCI-H322M lung) was 101%. For the same molecule, the growth (HOP-62 NSCLC) was 96.7%, the growth (NCI-H460 lung) was 75.9% and the growth (HOP-92 NSCLC) was -60.8% (active). For the same molecule, the growth (NCI-H522 lung) was -97.2% (active), the growth (A549/ATCC NSCLC) was 88.7% and the growth (786-0 renal) was -16.9% (active). For the same molecule, the growth (COLO 205 colon) was -85.6% (active).

Molecule `CC(=O)NNc1ccc2nnc(-c3ccc(Br)cc3)n2n1` has a growth (NCI-H23 lung) of 91.5%, a growth (NCI-H226 lung) of 87.8% and a growth (NCI-H322M lung) of 107%. It also gave a growth (HOP-62 NSCLC) of 82.5%, a growth (NCI-H460 lung) of 106% and a growth (HOP-92 NSCLC) of 103%. For the same molecule, the growth (NCI-H522 lung) was 85.3%, the growth (A549/ATCC NSCLC) was 95.9% and the growth (786-0 renal) was 86.3%. It also gave a growth (COLO 205 colon) of 109%.
